According to PubChem BioAssay (Tox21):
Records with an inconclusive call do not appear. The source made the active and inactive calls. Unless noted, the call rests on the fitted dose curve.

Legend:
[1] = qHTS assay to identify small molecule agonists of the vitamin D receptor (VDR) signaling pathway - cell viability counter screen (AID 743224; active means well fitted curve in the direction sought with a large enough effect in the repeat runs; an effect the other way counts as inactive or inconclusive; further: series mostly up to about 63 µM; nearly all actives have a fitted effect of over 50% in size)
Procedure, shortened: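 VDR-bla cells, 4 h after plating, exposed to compounds for 16 h at 37C; viability then read in the same wells as CellTiter-Glo luminescence after 30 min at room temperature, following the bla FRET read.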

[2] = qHTS assay to identify small molecule antagonists of the vitamin D receptor (VDR) signaling pathway - cell viability counter screen (AID 743225; active means well fitted curve in the direction sought with a large enough effect in the repeat runs; an effect the other way counts as inactive or inconclusive; further: nearly all actives have a fitted effect of over 50% in size)
Procedure, shortened: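 Read-out: CellTiter-Glo luminescence measured 30 min after reagent addition at room temperature. Cells were VDR-bla HEK 293T exposed 16 h at 37C, 5% CO2, to compound with 3 nM final calcitriol agonist.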

[3] = qHTS assay to identify small molecule agonists of the NFkB signaling pathway (AID 1159509; active means well fitted curve in the direction sought with a large enough effect in the signal ratio in the repeat runs, not every such curve was filed as active; the % refers to the signal ratio; further: series mostly up to about 61 µM)
Procedure, shortened: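 ME-180 NFkB-bla, 2,000 cells/well, overnight plating; cpd pinned in DMSO, 5 h 37 C; B/G FRET substrate 1.5 h RT; ex 405, em 460/530 nm.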

[4] = qHTS assay to identify small molecule agonists of the NFkB signaling pathway - cell viability counter screen (AID 1159515); further: series mostly up to about 61 µM; nearly all actives have a fitted effect of over 55% in size
Procedure, shortened: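 NFkB-bla ME-180 cells, 2,000/well, plated overnight at 37 C; compound added for 5 hr at 37 C. Viability read in the same wells as the bla reporter, by CellTiter-Glo luminescence after 30 min at room temperature.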

[5] = qHTS assay to identify small molecule agonists of the endoplasmic reticulum stress response signaling pathway - cell viability counter screen (AID 1159517);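 further: HeLa cells carrying an ER stress response element beta-lactamase reporter; series mostly up to about 61 µM; nearly all actives have a fitted effect of over 50% in size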
Procedure, shortened: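 HeLa cells carrying an ESRE-driven beta-lactamase reporter receive compound for 5 hr at 37 C. Cell viability is then gauged with CellTiter-Glo by luminescence, 30 min at room temperature.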

[6] = qHTS assay to identify small molecule antagonists of the retinoid-related orphan receptor gamma (ROR-gamma) signaling pathway - cell viability counter screen (AID 1159520; active means well fitted curve in the direction sought with a large enough effect in the repeat runs; an effect the other way counts as inactive or inconclusive; further: nearly all actives have a fitted effect of over 50% in size)
Procedure, shortened: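 Cytotoxicity was read from cellular ATP (CellTiter-Glo luminescence) after 16 hr at 37 C with 1 uM doxycycline induction. The inducer was added 2 hr after compound transfer to Tet-on ROR gamma CHO cells.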

[7] = target: Nuclear receptor ROR-gamma (Homo sapiens) (UniProt P51449); assay: qHTS assay to identify small molecule antagonists of the retinoid-related orphan receptor gamma (ROR-gamma) signaling pathway (AID 1159521; active means well fitted curve in the direction sought with a large enough effect in the repeat runs; an effect the other way counts as inactive or inconclusive)
Procedure, shortened: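 CHO Tet-on RORγ, RORE-luc reporter. Cpd 2 h pre-incubation, then dox hyclate 1 uM final, 16 h, 37 C/5% CO2. ONE-Glo luminescence; decrease = antagonist.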

[8] = qHTS assay to identify small molecule agonists of the AP-1 signaling pathway - cell viability counter screen (AID 1159525); further: nearly all actives have a fitted effect of over 55% in size
Procedure, shortened: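 Luminescent ATP readout (Cell Titer Glo, 30 min RT), normalised to DMSO and tetra n-octyl ammonium bromide controls. Cells were ME-180 AP-1-bla in 0.5% dialyzed FBS Opti-MEM, with a 5 h, 37 °C compound exposure.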

[9] = qHTS assay to identify small molecule agonists of the AP-1 signaling pathway (AID 1159526)
[10] = qHTS assay to identify small molecule agonists of the endoplasmic reticulum stress response signaling pathway (AID 1159516; active means well fitted activation curve with a large enough effect in the signal ratio in the repeat runs, not every such curve was filed as active; the % refers to the signal ratio)
Procedure, shortened: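 CellSensor ESRE-bla HeLa cells, 1,500 per well, plated overnight, then exposed to compounds for 5 hr at 37 C. Beta-lactamase reporter read with LiveBLAzer B/G FRET substrate after 2 hr at room temperature, 405 nm excitation, 460 and 530 nm emission.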

Measured: Potency

Oc1ccc(Oc2ccccc2)cc1
not listed: [10]
inactive: all other assays above

CC(C)(O)C(=O)O
not listed: [2] | [10]
inactive: all other assays above

CCCCCCCCCCCCSC#N
not listed: [10]
inactive: all other assays above

C/C(=C(\CCO)SS/C(CCO)=C(\C)N(C=O)Cc1cnc(C)nc1N)N(C=O)Cc1cnc(C)nc1N
not listed: [10]
inactive: all other assays above

CC(=O)Nc1ccccc1O
not listed: [10]
inactive: all other assays above

CCc1ccc(C(=O)C(C)CN2CCCCC2)cc1 (stereo not drawn)
not listed: [10]
inactive: all other assays above

O=S(=O)(O)c1cc(Cl)c(Cl)cc1Cl
not listed: [2] | [7] | [10]
inactive: all other assays above

CC(C)CCCCCCCOC(=O)c1ccc(C(=O)OCCCCCCCC(C)C)c(C(=O)OCCCCCCCC(C)C)c1
not listed: [6] | [10]
inactive: all other assays above

O=c1[nH]nc(-c2ccc([N+](=O)[O-])o2)o1
not listed: [10]
inactive: all other assays above

CCOc1ccc(NC(C)=O)cc1N
not listed: [6] | [7] | [10]
inactive: all other assays above

CCCCCCCCOCCCN
inactive: [3] | [4] | [5] | [7] | [8]

C1CCN(CN2CCCCC2)CC1
not listed: [10]
inactive: all other assays above

CCCCCCOC(=O)c1ccccc1
not listed: [2] | [3]
inactive: all other assays above

O=[N+]([O-])c1ccc(Cl)cc1Cl
not listed: [10]
inactive: all other assays above

CC(C)(C)c1ccc(CCC=O)cc1
not listed: [6] | [10]
inactive: all other assays above

CCCCOC(=O)CC#N
not listed: [6] | [10]
inactive: all other assays above

Nc1cccc2c(=O)[nH][nH]c(=O)c12
not listed: [2] | [3]
inactive: all other assays above

O=C(O)c1cc(C(=O)O)c(C(=O)O)cc1C(=O)O
not listed: [10]
inactive: all other assays above

CC(C(=O)O)c1ccc2c(c1)Cc1cccnc1O2 (stereo not drawn)
not listed: [7] | [10]
inactive: all other assays above

CCc1cnc(C(=O)O)c(C(=O)O)c1
not listed: [3]
inactive: all other assays above

Cc1ccc2ccccc2c1[N+](=O)[O-]
not listed: [3]
inactive: all other assays above

CC/C=C/CCO
not listed: [2] | [3] | [7]
inactive: all other assays above

COC(=O)Cc1cccc2ccccc12
not listed: [3]
inactive: all other assays above

CCC[Si](OC)(OC)OC
not listed: [2] | [3] | [6]
inactive: all other assays above

C=Cc1ccc(C=C)cc1
not listed: [3] | [7]
inactive: all other assays above

CCCCCCC/C=C/C=O
not listed: [3]
inactive: all other assays above

CC/C=C\CCO
not listed: [3] | [7]
inactive: all other assays above

Nc1ccccc1Nc1ccccc1
not listed: [3] | [6] | [10]
inactive: all other assays above

Sc1nc(S)nc(S)n1
not listed: [3]
inactive: all other assays above
